# How the values were obtained:
# [1] = molecular target: Death-associated protein kinase 1 (Homo sapiens) (UniProt P53355); details: at 1 µM;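 note: each value is a mean inhibition figure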
# [2] = molecular target: T1, Serine/threonine-protein kinase DCLK2 (Homo sapiens) (UniProt Q8N568); details: at 0.1 µM
# T1 sequence (whole entry): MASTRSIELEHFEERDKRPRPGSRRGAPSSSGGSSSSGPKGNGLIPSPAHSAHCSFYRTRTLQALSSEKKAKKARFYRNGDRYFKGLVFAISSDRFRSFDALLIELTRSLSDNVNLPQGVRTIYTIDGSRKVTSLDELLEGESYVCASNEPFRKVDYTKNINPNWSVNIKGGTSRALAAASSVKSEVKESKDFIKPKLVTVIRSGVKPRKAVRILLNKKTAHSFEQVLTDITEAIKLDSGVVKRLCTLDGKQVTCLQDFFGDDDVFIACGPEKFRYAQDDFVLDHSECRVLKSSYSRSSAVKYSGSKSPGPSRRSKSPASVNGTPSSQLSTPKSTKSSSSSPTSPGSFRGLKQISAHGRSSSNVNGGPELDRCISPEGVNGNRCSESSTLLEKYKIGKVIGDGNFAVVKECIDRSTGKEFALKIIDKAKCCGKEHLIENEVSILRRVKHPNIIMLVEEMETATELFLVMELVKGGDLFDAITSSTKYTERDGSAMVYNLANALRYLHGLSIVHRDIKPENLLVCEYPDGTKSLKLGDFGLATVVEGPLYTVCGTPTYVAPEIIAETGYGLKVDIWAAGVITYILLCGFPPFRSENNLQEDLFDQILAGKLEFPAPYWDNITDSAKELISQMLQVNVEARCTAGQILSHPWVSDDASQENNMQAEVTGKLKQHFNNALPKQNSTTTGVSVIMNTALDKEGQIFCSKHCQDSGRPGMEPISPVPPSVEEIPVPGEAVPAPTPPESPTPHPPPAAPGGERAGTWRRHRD
# [3] = molecular target: T1, Serine/threonine-protein kinase DCLK2 (Homo sapiens); details: at 1 µM
# [4] = molecular target: MAP kinase-activated protein kinase 2 (Homo sapiens) (UniProt P49137); details: at 0.1 µM
# [5] = molecular target: MAP kinase-activated protein kinase 2 (Homo sapiens) (UniProt P49137); details: at 1 µM
# [6] = molecular target: MAP kinase-activated protein kinase 3 (Homo sapiens) (UniProt Q16644); details: at 0.1 µM
# [7] = molecular target: MAP kinase-activated protein kinase 3 (Homo sapiens) (UniProt Q16644); details: at 1 µM
# [8] = molecular target: Serine/threonine-protein kinase MARK1 (Homo sapiens) (UniProt Q9P0L2); details: at 0.1 µM
# [9] = molecular target: Serine/threonine-protein kinase MARK1 (Homo sapiens) (UniProt Q9P0L2); details: at 1 µM
# [10] = molecular target: MAP/microtubule affinity-regulating kinase 3 (Homo sapiens) (UniProt P27448); details: at 0.1 µM;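 note: mean percent inhibition of MARK3 kinase activity, measured within the GSK PKIS screening panel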
# MAP/microtubule affinity-regulating kinase 3 (Homo sapiens), sequence (P27448 whole entry, looked up): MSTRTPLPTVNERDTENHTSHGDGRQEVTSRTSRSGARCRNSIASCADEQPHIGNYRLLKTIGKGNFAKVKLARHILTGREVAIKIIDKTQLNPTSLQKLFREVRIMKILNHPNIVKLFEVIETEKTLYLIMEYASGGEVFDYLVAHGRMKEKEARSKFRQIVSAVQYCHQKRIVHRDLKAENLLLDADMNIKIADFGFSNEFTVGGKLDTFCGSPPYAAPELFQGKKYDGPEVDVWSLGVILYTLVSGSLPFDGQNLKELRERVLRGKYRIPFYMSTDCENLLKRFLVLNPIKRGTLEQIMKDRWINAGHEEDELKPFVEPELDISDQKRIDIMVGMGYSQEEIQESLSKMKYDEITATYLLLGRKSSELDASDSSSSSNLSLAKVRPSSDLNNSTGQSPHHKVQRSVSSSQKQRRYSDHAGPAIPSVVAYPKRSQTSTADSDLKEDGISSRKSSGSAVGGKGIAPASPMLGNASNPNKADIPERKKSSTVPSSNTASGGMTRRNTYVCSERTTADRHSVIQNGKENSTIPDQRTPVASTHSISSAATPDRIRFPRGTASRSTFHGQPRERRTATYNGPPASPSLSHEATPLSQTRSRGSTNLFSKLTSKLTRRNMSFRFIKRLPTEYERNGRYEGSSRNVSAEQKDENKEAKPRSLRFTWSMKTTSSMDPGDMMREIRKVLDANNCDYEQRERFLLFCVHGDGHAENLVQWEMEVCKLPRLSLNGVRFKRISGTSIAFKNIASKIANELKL
# MAP kinase-activated protein kinase 2 (Homo sapiens), sequence (P49137 whole entry, looked up): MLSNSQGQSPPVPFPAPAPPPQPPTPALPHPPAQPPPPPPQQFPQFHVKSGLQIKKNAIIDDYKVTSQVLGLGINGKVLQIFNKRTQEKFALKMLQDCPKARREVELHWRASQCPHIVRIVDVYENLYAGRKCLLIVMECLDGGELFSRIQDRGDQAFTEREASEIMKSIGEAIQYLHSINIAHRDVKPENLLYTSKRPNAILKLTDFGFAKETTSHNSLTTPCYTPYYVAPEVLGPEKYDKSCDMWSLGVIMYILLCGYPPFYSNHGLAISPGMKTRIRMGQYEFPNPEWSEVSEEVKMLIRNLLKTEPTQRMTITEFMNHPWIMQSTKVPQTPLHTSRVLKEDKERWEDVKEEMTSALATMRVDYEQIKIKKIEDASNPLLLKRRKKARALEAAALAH
# MAP kinase-activated protein kinase 3 (Homo sapiens), sequence (Q16644 whole entry, looked up): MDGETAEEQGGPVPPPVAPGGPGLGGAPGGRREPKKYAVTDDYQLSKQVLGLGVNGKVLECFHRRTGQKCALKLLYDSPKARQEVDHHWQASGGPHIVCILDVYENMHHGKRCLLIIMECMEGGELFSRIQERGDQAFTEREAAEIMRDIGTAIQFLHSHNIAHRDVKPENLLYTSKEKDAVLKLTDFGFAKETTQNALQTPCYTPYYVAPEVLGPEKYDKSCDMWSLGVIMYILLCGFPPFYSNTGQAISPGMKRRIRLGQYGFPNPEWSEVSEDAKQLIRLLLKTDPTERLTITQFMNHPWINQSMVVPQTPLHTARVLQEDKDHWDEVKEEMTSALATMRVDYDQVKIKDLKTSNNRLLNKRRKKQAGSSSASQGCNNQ
# Serine/threonine-protein kinase MARK1 (Homo sapiens), sequence (Q9P0L2 whole entry, looked up): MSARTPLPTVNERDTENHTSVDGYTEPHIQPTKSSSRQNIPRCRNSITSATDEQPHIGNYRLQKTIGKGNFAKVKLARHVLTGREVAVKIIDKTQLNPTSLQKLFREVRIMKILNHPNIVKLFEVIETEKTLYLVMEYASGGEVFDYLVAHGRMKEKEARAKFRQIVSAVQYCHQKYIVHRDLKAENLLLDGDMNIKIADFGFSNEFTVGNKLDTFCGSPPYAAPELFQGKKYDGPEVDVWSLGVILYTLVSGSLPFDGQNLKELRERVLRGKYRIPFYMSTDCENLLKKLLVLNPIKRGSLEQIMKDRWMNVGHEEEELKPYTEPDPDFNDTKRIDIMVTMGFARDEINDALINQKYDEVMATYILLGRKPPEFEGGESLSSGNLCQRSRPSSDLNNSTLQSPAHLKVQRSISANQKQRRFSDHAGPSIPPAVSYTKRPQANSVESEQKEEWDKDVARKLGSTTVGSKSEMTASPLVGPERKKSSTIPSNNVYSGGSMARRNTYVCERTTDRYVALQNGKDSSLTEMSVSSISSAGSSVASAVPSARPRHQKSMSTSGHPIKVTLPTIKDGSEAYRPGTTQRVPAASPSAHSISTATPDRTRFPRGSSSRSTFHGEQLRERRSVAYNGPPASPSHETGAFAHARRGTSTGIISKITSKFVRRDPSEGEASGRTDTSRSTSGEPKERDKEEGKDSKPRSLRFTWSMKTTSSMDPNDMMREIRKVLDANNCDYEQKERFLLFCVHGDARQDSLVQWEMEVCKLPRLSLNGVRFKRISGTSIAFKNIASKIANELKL
# Death-associated protein kinase 1 (Homo sapiens), sequence (P53355 whole entry, looked up): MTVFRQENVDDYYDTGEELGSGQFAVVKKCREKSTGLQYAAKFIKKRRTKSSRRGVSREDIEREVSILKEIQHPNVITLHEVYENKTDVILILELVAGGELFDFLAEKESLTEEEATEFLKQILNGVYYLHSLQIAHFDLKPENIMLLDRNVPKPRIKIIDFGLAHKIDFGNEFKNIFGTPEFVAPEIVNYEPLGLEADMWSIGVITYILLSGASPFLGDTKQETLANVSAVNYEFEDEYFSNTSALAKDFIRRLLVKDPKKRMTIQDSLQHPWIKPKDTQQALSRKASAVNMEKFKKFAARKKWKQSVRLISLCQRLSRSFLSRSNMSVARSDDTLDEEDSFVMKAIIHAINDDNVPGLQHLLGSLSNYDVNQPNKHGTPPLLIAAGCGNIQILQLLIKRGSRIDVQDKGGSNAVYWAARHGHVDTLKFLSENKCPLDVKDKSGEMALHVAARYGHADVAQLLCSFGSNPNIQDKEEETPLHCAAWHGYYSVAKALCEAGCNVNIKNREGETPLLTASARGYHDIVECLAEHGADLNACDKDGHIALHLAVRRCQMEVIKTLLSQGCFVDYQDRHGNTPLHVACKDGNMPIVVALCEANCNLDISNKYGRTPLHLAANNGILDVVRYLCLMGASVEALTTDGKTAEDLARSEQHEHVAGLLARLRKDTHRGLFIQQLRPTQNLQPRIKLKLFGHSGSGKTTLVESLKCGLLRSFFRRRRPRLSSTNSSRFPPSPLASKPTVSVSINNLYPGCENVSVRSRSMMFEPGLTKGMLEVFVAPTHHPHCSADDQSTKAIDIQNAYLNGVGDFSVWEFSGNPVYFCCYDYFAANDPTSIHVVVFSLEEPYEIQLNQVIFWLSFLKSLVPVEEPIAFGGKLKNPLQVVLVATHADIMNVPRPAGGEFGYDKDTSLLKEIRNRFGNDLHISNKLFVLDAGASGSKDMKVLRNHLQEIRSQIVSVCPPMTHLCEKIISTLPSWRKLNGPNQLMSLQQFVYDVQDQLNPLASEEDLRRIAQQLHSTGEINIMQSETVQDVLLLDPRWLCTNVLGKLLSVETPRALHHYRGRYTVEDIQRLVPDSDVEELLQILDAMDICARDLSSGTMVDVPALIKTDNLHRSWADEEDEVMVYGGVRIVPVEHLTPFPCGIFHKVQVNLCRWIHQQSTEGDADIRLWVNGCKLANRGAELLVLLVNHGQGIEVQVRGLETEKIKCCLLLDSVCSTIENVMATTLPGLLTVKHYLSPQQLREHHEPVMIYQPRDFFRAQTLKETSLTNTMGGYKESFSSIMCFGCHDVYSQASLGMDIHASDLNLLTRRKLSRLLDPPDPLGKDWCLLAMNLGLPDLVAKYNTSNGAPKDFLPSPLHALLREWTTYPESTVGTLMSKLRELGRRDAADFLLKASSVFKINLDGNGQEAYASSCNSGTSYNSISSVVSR
smiles,measurement,setting,value
Nc1nonc1-c1nc2cnccc2n1C1CCCCC1,inhibition,[1],-1.97%
same,inhibition,[2],-0.3%
same,inhibition,[3],1.52%
same,inhibition,[4],-1.18%
same,inhibition,[5],-1.08%
same,inhibition,[6],-2.2%
same,inhibition,[7],-2.76%
same,inhibition,[8],2.89%
same,inhibition,[9],16.5%
same,inhibition,[10],4.04%
CCn1c(-c2nonc2N)nc2c(C#CC(C)(C)O)nc(O[C@@H](CN)c3ccccc3)cc21,inhibition,[1],2.31%
same,inhibition,[2],6.73%
same,inhibition,[3],18.5%
same,inhibition,[4],-0.97%
same,inhibition,[5],-1%
same,inhibition,[6],-3.02%
same,inhibition,[7],-0.47%
same,inhibition,[8],77.2%
same,inhibition,[9],93.1%
same,inhibition,[10],83.3%
COc1cc(C=NNc2ncnc3c2cnn3Cc2ccccc2)ccc1O,inhibition,[1],-3.68%
same,inhibition,[2],-3.6%
same,inhibition,[3],-3.02%
same,inhibition,[4],-2.2%
same,inhibition,[5],-2.27%
same,inhibition,[6],-2.35%
same,inhibition,[7],-1.92%
same,inhibition,[8],-0.6%
same,inhibition,[9],1.36%
same,inhibition,[10],0.53%
COc1cccc(COc2cc(-n3cnc4ccccc43)sc2C(N)=O)c1,inhibition,[1],1.02%
same,inhibition,[2],-0.3%
same,inhibition,[3],0.3%
same,inhibition,[4],-0.08%
same,inhibition,[5],-1.3%
same,inhibition,[6],2.28%
same,inhibition,[7],3.61%
same,inhibition,[8],0.58%
same,inhibition,[9],1.16%
same,inhibition,[10],2.28%
COc1cccc(-n2ncc3c(N/N=C/c4ccncc4)ncnc32)c1,inhibition,[1],4.53%
same,inhibition,[2],2.42%
same,inhibition,[3],1.8%
same,inhibition,[4],2.5%
same,inhibition,[5],1.87%
same,inhibition,[6],3.62%
same,inhibition,[7],4.56%
same,inhibition,[8],4.99%
same,inhibition,[9],9.17%
same,inhibition,[10],5.75%
NC(=O)c1sc(-n2cnc3cc(C(F)(F)F)ccc32)cc1OCc1ccccc1Br,inhibition,[1],0%
same,inhibition,[2],-1.23%
same,inhibition,[3],2.52%
same,inhibition,[4],0.61%
same,inhibition,[5],0.42%
same,inhibition,[6],1.71%
same,inhibition,[7],-0.9%
same,inhibition,[8],1.79%
same,inhibition,[9],1.6%
same,inhibition,[10],1.11%
CCn1c(-c2nonc2N)nc2c(C#CC(C)(C)O)ncc(OCC3CCNCC3)c21,inhibition,[1],1.75%
same,inhibition,[2],-3.05%
same,inhibition,[3],-1.26%
same,inhibition,[4],0.79%
same,inhibition,[5],1.63%
same,inhibition,[6],2.86%
same,inhibition,[7],1.31%
same,inhibition,[8],15.5%
same,inhibition,[9],61.3%
same,inhibition,[10],13%
Cc1cc(-c2ccco2)cc(C)c1/C=C/c1cncc(-c2nn[nH]n2)c1,inhibition,[1],0.04%
same,inhibition,[2],-1.22%
same,inhibition,[3],0.25%
same,inhibition,[4],0.52%
same,inhibition,[5],0.01%
same,inhibition,[6],1.42%
same,inhibition,[7],1.25%
same,inhibition,[8],1.07%
same,inhibition,[9],1.26%
same,inhibition,[10],-0.4%
CCn1c(-c2nonc2N)nc2c(C#CCN)ncc(OCCCN)c21,inhibition,[1],-3.38%
same,inhibition,[2],-0.93%
same,inhibition,[3],-0.65%
same,inhibition,[4],-0.73%
same,inhibition,[5],-0.87%
same,inhibition,[6],-1.07%
same,inhibition,[7],-0.66%
same,inhibition,[8],4.42%
same,inhibition,[9],11%
same,inhibition,[10],6.58%
CCn1c(-c2nonc2N)nc2c(C#CC(C)(C)O)ncc(OC[C@@H]3CCCN3)c21,inhibition,[1],0.89%
same,inhibition,[2],-1.55%
same,inhibition,[3],2.93%
same,inhibition,[4],-0.56%
same,inhibition,[5],-0.71%
same,inhibition,[6],-0.39%
same,inhibition,[7],-0.82%
same,inhibition,[8],13.8%
same,inhibition,[9],61.1%
same,inhibition,[10],14.9%
NS(=O)(=O)c1ccc(-c2ccc3c(NC(=O)C4CC4)n[nH]c3c2)cc1,inhibition,[1],4.32%
same,inhibition,[2],0.37%
same,inhibition,[3],0.39%
same,inhibition,[4],1.09%
same,inhibition,[5],0.96%
same,inhibition,[6],2.61%
same,inhibition,[7],2.69%
same,inhibition,[8],1.75%
same,inhibition,[9],2.18%
same,inhibition,[10],2.65%
NS(=O)(=O)c1ccc(N/C=C2\C(=O)Nc3ccc4ncsc4c32)cc1,inhibition,[1],9.33%
same,inhibition,[2],0.08%
same,inhibition,[3],5.55%
same,inhibition,[4],2.68%
same,inhibition,[5],2.48%
same,inhibition,[6],7.84%
same,inhibition,[7],10.4%
same,inhibition,[8],13.6%
same,inhibition,[9],53.8%
same,inhibition,[10],8.01%
Fc1ccc(-c2ncn(C3CCNCC3)c2-c2ccnc(Oc3ccccc3)n2)cc1,inhibition,[1],-1.87%
same,inhibition,[2],-4.56%
same,inhibition,[3],-2.43%
same,inhibition,[4],0.07%
same,inhibition,[5],-0.82%
same,inhibition,[6],31.3%
same,inhibition,[7],33.4%
same,inhibition,[8],0.45%
same,inhibition,[9],0.99%
same,inhibition,[10],0.57%
COc1cc2c(cc1Nc1nc(Nc3ccsc3C(N)=O)c3cc[nH]c3n1)N(C(=O)CN(C)C)CCC2,inhibition,[1],4.14%
same,inhibition,[2],-2.25%
same,inhibition,[3],0.34%
same,inhibition,[4],-0.32%
same,inhibition,[5],-2.2%
same,inhibition,[6],6.83%
same,inhibition,[7],6.01%
same,inhibition,[8],2.48%
same,inhibition,[9],5.99%
same,inhibition,[10],2.11%

# From ChEMBL document CHEMBL1961873, “Compounds: GSK PKIS; Assays: Nanosyn kinase panel” (2012)
